Several values for one entry are separate records, joined by “and”; a condition that tells them apart may be missing. Identical values can stand only once. Activity calls are given as the source filed them.
Assays:
[1] = E. coli DRC41 culture turbidity changes, primary screen, E. coli filamentation inducer project, strain DRC41, OD650, 48 h (AID 1152);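 further: E. coli MC1000 strain DRC41 lacking acrAB efflux pump and sulA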; details: E. coli DRC41 (acrAB sulA), higher = more signal, called active from +8 up or from −8 down
[2] = small-molecule binders of probe aLefty1, primary screen, biochemical, small-molecule microarray, 635/667 nm fluorescence (AID 1153); details: higher = more signal;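 further: score merges spot fluorescence with signal-to-noise ratio from the scanned slide images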
[3] = PSAC antagonists in infected red cells, primary screen, cell-based, P. falciparum Indochina, OD700, 1 h (AID 1154); details: P. falciparum Indochina infected RBC osmotic lysis, higher = more signal, called active from +8 up or from −8 down
[4] = PSAC antagonists in infected red cells, primary screen, cell-based, P. falciparum Indochina, OD700, 2 h (AID 1155);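 further: lysis reports solute entry through the parasite surface anion channel PSAC; channel blockers reduce lysis of infected cells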; details: P. falciparum Indochina infected erythrocytes, osmotic lysis OD700; higher = more signal, called active from +8 up or from −8 down
[5] = osmotic lysis modulators in infected erythrocytes, primary screen, PSAC antagonist project, cell-based, P. falciparum Indochina, OD700, 3 h (AID 1156); details: higher = more signal, called active from +8 up or from −8 down
[6] = PSAC antagonists in infected red cells, primary screen, cell-based, P. falciparum Indochina, OD700, 18 h (AID 1157); details: P. falciparum Indochina infected erythrocytes, osmotic lysis OD700, 18 h; higher = more signal, called active from +8 up or from −8 down
[7] = modulators of S6 phosphorylation in cells, primary screen, cell-based, A549, cytoblot, luminescence, serum-stimulated (AID 1158); details: A549 phospho-S6 cytoblot, 5 h, higher = more signal;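 further: serum-stimulated A549 lung adenocarcinoma cells; signal is phosphorylated S6 detected by cytoblot immunostaining with HRP secondary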
[8] = target: NADPH oxidase 2 (Homo sapiens) (UniProt P04839); test: NOX2-dependent H2O2 signal modulators, primary screen, NOX inhibitor project, cell-based, HEK293-NOX2, PMA-stimulated, Amplex Red fluorescence (AID 1159); details: 45 min, higher = more signal, called active from +8 up or from −8 down; further: test concentration not given here
Sequence of NADPH oxidase 2 (Homo sapiens) (P04839 whole entry, looked up): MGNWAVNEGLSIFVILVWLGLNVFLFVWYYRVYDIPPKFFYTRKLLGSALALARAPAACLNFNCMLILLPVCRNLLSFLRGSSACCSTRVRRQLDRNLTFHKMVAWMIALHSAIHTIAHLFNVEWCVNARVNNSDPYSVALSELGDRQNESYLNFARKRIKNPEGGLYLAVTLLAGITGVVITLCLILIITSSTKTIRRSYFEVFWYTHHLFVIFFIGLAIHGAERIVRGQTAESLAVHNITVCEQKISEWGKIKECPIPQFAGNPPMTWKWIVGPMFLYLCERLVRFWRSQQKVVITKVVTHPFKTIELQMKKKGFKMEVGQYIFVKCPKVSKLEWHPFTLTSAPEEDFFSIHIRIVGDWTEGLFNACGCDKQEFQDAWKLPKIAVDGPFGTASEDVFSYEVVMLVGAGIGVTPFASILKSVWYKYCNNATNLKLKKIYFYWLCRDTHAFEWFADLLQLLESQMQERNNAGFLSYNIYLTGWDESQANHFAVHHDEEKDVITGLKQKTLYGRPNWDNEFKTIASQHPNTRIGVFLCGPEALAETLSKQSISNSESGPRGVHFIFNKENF

[9] = target: NADPH oxidase 4 (Homo sapiens) (UniProt Q9NPH5); test: NOX4-dependent H2O2 signal modulators, primary screen, NOX inhibitor project, cell-based, HEK293-NOX4, tetracycline-induced, Amplex Red fluorescence (AID 1160); details: 45 min, higher = more signal, called active from +8 up or from −8 down
Sequence of NADPH oxidase 4 (Homo sapiens) (Q9NPH5 whole entry, looked up): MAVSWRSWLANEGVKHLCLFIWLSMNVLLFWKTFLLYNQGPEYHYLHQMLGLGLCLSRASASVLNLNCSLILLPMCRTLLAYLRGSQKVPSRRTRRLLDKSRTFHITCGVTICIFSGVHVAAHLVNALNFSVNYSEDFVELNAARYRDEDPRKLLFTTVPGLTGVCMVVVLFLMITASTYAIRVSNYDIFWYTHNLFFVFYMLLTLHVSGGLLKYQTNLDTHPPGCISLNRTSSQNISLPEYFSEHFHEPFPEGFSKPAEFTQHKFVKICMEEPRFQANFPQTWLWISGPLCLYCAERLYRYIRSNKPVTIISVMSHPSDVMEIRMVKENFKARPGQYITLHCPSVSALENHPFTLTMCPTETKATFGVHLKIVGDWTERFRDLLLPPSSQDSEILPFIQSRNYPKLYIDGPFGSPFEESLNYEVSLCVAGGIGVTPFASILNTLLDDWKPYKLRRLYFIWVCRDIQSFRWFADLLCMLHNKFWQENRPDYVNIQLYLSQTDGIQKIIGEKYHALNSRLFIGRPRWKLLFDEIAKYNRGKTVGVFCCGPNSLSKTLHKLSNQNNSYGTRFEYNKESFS

[10] = target: NADPH oxidase 5 (Homo sapiens) (UniProt Q96PH1); test: NOX5-dependent H2O2 signal modulators, primary screen, NOX inhibitor project, cell-based, HEK293-NOX5, Amplex Red fluorescence (AID 1161); details: HEK293-NOX5, ionomycin, 45 min, higher = more signal
Sequence of NADPH oxidase 5 (Homo sapiens) (Q96PH1 whole entry, looked up): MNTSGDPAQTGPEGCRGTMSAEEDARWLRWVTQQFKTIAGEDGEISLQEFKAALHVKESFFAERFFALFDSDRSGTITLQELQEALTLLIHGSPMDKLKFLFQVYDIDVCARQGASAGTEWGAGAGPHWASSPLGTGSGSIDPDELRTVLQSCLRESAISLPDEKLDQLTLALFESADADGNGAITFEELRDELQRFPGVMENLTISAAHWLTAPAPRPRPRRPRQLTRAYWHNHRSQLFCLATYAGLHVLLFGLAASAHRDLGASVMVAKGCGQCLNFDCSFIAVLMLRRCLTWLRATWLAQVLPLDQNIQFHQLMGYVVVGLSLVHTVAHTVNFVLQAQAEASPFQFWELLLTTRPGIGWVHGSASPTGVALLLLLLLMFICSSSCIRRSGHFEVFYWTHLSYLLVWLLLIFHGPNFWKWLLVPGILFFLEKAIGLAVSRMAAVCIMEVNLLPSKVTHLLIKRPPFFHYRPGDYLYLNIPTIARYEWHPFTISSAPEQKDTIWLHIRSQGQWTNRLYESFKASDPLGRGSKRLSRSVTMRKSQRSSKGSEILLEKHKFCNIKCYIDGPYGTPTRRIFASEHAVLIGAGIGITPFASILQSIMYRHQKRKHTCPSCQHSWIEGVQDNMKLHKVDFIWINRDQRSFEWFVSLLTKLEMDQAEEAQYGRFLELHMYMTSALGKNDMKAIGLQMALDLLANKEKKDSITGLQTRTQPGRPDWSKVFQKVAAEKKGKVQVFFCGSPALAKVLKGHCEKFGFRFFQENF

[11] = A549 cell viability effects, profiling panel, calcein-AM fluorescence, 48 h, basal (AID 1162); details: higher = more signal; further: test concentration not given here
[12] = adipocyte viability effects, profiling panel, cell-based, 3T3-L1 adipocytes, calcein-AM fluorescence, 48 h, basal (AID 1163); details: 3T3-L1 adipocytes viability, higher = more signal; further: test concentration not given here
[13] = HepG2 cell viability effects, profiling panel, calcein-AM fluorescence, 48 h, basal (AID 1164); details: higher = more signal; further: test concentration not given here
[14] = MM1S cell viability effects, profiling panel, calcein-AM fluorescence, 48 h, basal (AID 1165); details: higher = more signal;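 further: viability of MM1S multiple myeloma cells under basal unstimulated conditions; test concentration not given here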
[15] = basal RPMI8226 viability, no added stimulus, profiling panel, cell-based, calcein-AM fluorescence, 48 h, PK04 Diversity Set (AID 1166); details: RPMI8226 myeloma viability, higher = more signal;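 further: cells grown under basal conditions without added stimulus; test concentration not given here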
[16] = basal HepG2 mitochondrial membrane potential changes, profiling panel, cell-based, JC-1 fluorescence, 24 h, 100 nL compound (AID 1167); details: higher = more signal; further: test concentration not given here
[17] = basal 3T3-L1 adipocyte mitochondrial potential changes, profiling panel, cell-based, JC-1 fluorescence, 3T3-L1 adipocytes, 24 h, 100 nL compound (AID 1168); details: JC-1 mitochondrial fluorescence, higher = more signal, called active from +8 up or from −8 down; further: test concentration not given here
[18] = basal RPMI8226 mitochondrial membrane potential changes, profiling panel, cell-based, JC-1 fluorescence, 24 h, 100 nL compound (AID 1169); details: RPMI8226 myeloma, JC-1 mitochondrial potential fluorescence, higher = more signal; further: test concentration not given here
[19] = basal MM1S mitochondrial membrane potential changes, profiling panel, cell-based, JC-1 fluorescence, 24 h, 100 nL compound (AID 1170); details: higher = more signal; further: test concentration not given here
[20] = A549 lung cancer cell viability effects, profiling panel, resazurin fluorescence, 24 h, PK04 Diversity Set (AID 1171); details: higher = more signal, called active from +8 up or from −8 down; further: test concentration not given here

With `CCN1C(=O)[C@H]2[C@H]3[C@H](O)[C@H](O)CC(=NNC(=O)OCc4ccc(OC)cc4)[C@H]3CC[C@H]2C1=O` the z-score [1] was 0.386 (inactive), the composite z-score [2] was 0.792 and the z-score [3] was 3.18 (inactive). For the same compound, the z-score [4] was -0.464 (inactive), the z-score [5] was 0.175 (inactive) and the z-score [6] was 0.232 (inactive). The z-score [7] was 0.479, the z-score [8] was -0.447 (inactive) and the z-score [9] was 0.0987 (inactive). It also gave a z-score [10] of 0.0869, a z-score [11] of 0.173 and a z-score [12] of -0.402. It also gave a z-score [13] of 1.33, a z-score [14] of 0.436 and a z-score [15] of -0.261. For the same compound, the z-score [16] was 0.385, the z-score [17] was -0.596 (inactive) and the z-score [18] was -0.236. The z-score [19] was -0.00926 and the z-score [20] was -0.947 (inactive).
With `COC(=O)C1=C(C)N(Cc2ccccc2)[C@]23O[C@](C(=O)OC)(C(=O)N2[C@@H]1c1ccccc1)[C@H]1C(=O)N(C)C(=O)[C@H]13` the z-score [1] was 0.903 (inactive) and 0.564 (inactive), the composite z-score [2] was -0.0418 and 0.223 and the z-score [3] was 1.35 (inactive) and -0.228 (inactive). For the same compound, the z-score [4] was 0.719 (inactive) and -1.26 (inactive), the z-score [5] was 0.501 (inactive) and -0.562 (inactive) and the z-score [6] was 0.248 (inactive) and -1.16 (inactive). The z-score [7] was 0.486 and 0.567, the z-score [8] was -0.56 (inactive) and -0.171 (inactive) and the z-score [9] was -0.329 (inactive) and 0.811 (inactive). For the same compound, the z-score [10] was 1.57 and 0.888, the z-score [11] was 0.395 and 1.67 and the z-score [12] was 1.1 and 0.612. For the same compound, the z-score [13] was 0.0623 and -0.164, the z-score [14] was 0.639 and 0.0646 and the z-score [15] was -1.44 and 1.16. For the same compound, the z-score [16] was 0.873 and 0.158, the z-score [17] was 0.107 (inactive) and 1.13 (inactive) and the z-score [18] was -0.536 and 0.12. For the same compound, the z-score [19] was 0.551 and -0.416 and the z-score [20] was -0.81 (inactive) and 0.0401 (inactive).
In the case of `CCOC(=O)[C@H](Cc1ccccc1)NC(=O)CCC1CC(OC(=O)NCc2cccc3ccccc23)CC2(CCCC(COC(=O)NCCCN3CCCC3=O)O2)O1` (stereo not given in full), the z-score [1] is reported as -0.0133 (inactive), the composite z-score [2] is reported as 0.0371 and the z-score [3] is reported as -0.532 (inactive). The z-score [4] was -0.874 (inactive), the z-score [5] was -2.17 (inactive) and the z-score [6] was -0.685 (inactive). The z-score [7] was -0.46, the z-score [8] was 1.09 (inactive) and the z-score [9] was 0.487 (inactive). The z-score [10] was -0.609, the z-score [11] was 2.08 and the z-score [12] was 0.0309. It also gave a z-score [13] of -0.93, a z-score [14] of -0.0157 and a z-score [15] of -0.178. The z-score [16] was 0.397, the z-score [17] was 0.17 (inactive) and the z-score [18] was -0.195. For the same compound, the z-score [19] was -0.5 and the z-score [20] was 0.811 (inactive).
In the case of `C=CCN(CCCCC)C(=O)C1N(CCOCCO)C(=O)C2C(C(=O)O)C3C=CC21O3` (stereo not given), the z-score [1] is reported as -0.657 (inactive) and -0.678 (inactive), the composite z-score [2] is reported as -0.0518 and -0.0061 and the z-score [3] is reported as -0.326 (inactive) and 0.243 (inactive). For the same compound, the z-score [4] was -0.438 (inactive) and -0.392 (inactive), the z-score [5] was -0.661 (inactive) and -0.448 (inactive) and the z-score [6] was 0.0613 (inactive) and -0.159 (inactive). The z-score [7] was -0.192 and 0.359, the z-score [8] was 0.347 (inactive) and 0.481 (inactive) and the z-score [9] was -1.7 (inactive) and -1.87 (inactive). For the same compound, the z-score [10] was 0.569 and 0.0493, the z-score [11] was -0.178 and -0.126 and the z-score [12] was 0.21 and -0.603. The z-score [13] was -0.499 and -0.87, the z-score [14] was 0.226 and 1.03 and the z-score [15] was -0.361 and 0.133. The z-score [16] was -0.562 and -0.928, the z-score [17] was -0.279 (inactive) and -0.227 (inactive) and the z-score [18] was 0.252 and 0.715. The z-score [19] was 0.377 and 0.103 and the z-score [20] was -0.529 (inactive) and -1.03 (inactive).
With `C=CCN(C(=O)C(c1cccs1)N(C(=O)/C=C\C(=O)O)c1ccc(CCO)cc1)c1ccc(OC)cc1` (stereo not given) the z-score [1] was 2.16 (inactive) and 0.76 (inactive), the composite z-score [2] was -0.0186 and -0.229 and the z-score [3] was 1.73 (inactive) and -1.02 (inactive). The z-score [4] was 0.0371 (inactive) and -0.3 (inactive), the z-score [5] was -0.0439 (inactive) and 0.347 (inactive) and the z-score [6] was 0.454 (inactive) and -0.0131 (inactive). The z-score [7] was 0.749 and 0.862, the z-score [8] was -0.147 (inactive) and -0.268 (inactive) and the z-score [9] was -0.649 (inactive) and -1.34 (inactive). For the same compound, the z-score [10] was 0.137 and -0.261, the z-score [11] was -0.256 and 1.54 and the z-score [12] was 0.015 and -0.199. The z-score [13] was 1.35 and 0.76, the z-score [14] was 1 and -0.0823 and the z-score [15] was 1.2 and -0.0106. For the same compound, the z-score [16] was 0.417 and 0.583, the z-score [17] was 0.249 (inactive) and 1.26 (inactive) and the z-score [18] was 0.201 and 0.0752. The z-score [19] was -1.07 and 1.18 and the z-score [20] was 0.307 (inactive) and 0.0568 (inactive).
In the case of `COC(=O)C1=C(C)N(Cc2ccccc2)C2=C3C(=O)N(c4ccccc4)C(=O)[C@@H]3[C@@](O)(C(=O)OC)C(=O)N2[C@@H]1c1ccccc1`, the z-score [1] is reported as 0.417 (inactive) and 0.339 (inactive), the composite z-score [2] is reported as 0.0752 and -0.0984 and the z-score [3] is reported as 0.518 (inactive) and 0.516 (inactive). For the same compound, the z-score [4] was 0.372 (inactive) and -0.427 (inactive), the z-score [5] was 0.509 (inactive) and 0.736 (inactive) and the z-score [6] was 0.54 (inactive) and -0.962 (inactive). For the same compound, the z-score [7] was -0.528 and 1.43, the z-score [8] was -0.0787 (inactive) and 0.333 (inactive) and the z-score [9] was -0.0918 (inactive) and 0.833 (inactive). For the same compound, the z-score [10] was -0.244 and 0.251, the z-score [11] was 1.52 and 2.18 and the z-score [12] was 0.0671 and 1.01. The z-score [13] was 0.286 and -0.126, the z-score [14] was -0.532 and 0.354 and the z-score [15] was 0.585 and 1.26. The z-score [16] was 0.889 and 1.68, the z-score [17] was 0.143 (inactive) and 1.26 (inactive) and the z-score [18] was -0.87 and -0.111. For the same compound, the z-score [19] was 0.702 and 0.136 and the z-score [20] was 0.497 (inactive) and 0.767 (inactive).
With `C=CCN(C(=O)C1N(c2c(Cl)cccc2CO)C(=O)C2C(C(=O)O)C3C=CC21O3)C(C)(C)C` (stereo not given) the z-score [1] was 1.66 (inactive) and 1.99 (inactive), the composite z-score [2] was -0.945 and -0.0547 and the z-score [3] was 1.77 (inactive) and -0.973 (inactive). The z-score [4] was 0.821 (inactive) and -1.1 (inactive), the z-score [5] was 1.03 (inactive) and -0.229 (inactive) and the z-score [6] was 0.604 (inactive) and -1.54 (inactive). For the same compound, the z-score [7] was 0.442 and 1.04, the z-score [8] was 0.961 (inactive) and 0.116 (inactive) and the z-score [9] was -0.288 (inactive) and -0.645 (inactive). The z-score [10] was 0.788 and -0.335, the z-score [11] was -0.875 and 0.96 and the z-score [12] was 0.766 and -0.202. The z-score [13] was 0.613 and 1.78, the z-score [14] was 0.64 and 1.54 and the z-score [15] was -0.224 and -0.394. The z-score [16] was -0.536 and 0.627, the z-score [17] was -1.27 (inactive) and 1.46 (inactive) and the z-score [18] was -0.153 and 0.828. The z-score [19] was 0.0478 and 1.11 and the z-score [20] was -0.289 (inactive) and 0.361 (inactive).
